12-LOX inh: ALOX12 (human) lipoxygenase inhibition; P18054; purified 12hLO, xylenol orange hydroperoxide absorbance; Potency, µM (doses to about 108 µM), inactives show top-dose activity change, negative = inhibition, most hits filed as inhibitors; 1.1% of 580,000 active; AID 1671190; also: % is scaled to controls: 0 for no effect and ±100 for the full control effect
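Hydroperoxide product was detected by ferrous iron/xylenol orange as the 573 to 405 nm absorbance ratio. Arachidonic acid at 40 uM (final) was turned over for 30 min at room temperature by 150 nM human 12hLO, pH 7.0 Hepes buffer, after 15 min compound preincubation.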
Sfp PPTase inh: inhibitors of Bacillus subtilis Sfp phosphopantetheinyl transferase; Biochemical Sfp PPTase activity, qHTS; Potency, µM, for inactives: largest response in the series, negative = inhibition, most hits filed as inhibitors; 3.5% of 310,000 active; AID 1490;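 also: the enzyme is Sfp with the accession as filed and its product quenches rhodamine fluorescence; 0% = enzyme reaction without inhibitor and -100% = no enzyme wells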
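Fluorescence-quenching assay with 15 nM Sfp, 5 uM rhodamine-CoA and 12.5 uM BHQ-2-labelled ybbR peptide in pH 7.6 Hepes/MgCl2 buffer. Enzyme was pre-incubated with compound for 15 min at room temperature. Rate was taken from the 30-min fluorescence change (525/598 nm).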
JMJD2A Tudor inh: blocks the human JMJD2A Tudor domain; Potency, µM (doses to about 114 µM), for the others: at the top dose activity change, negative = inhibition, actives largely listed as inhibitors; AID 504339; 4.4% of 390,000 active; AlphaScreen JMJD2A-Tudor / H3K4me3 peptide binding; also: % is scaled to controls: 0 for no effect and ±100 for the full control effect; nearly all actives have a fitted effect of over 50% in size
Target sequence (O75164 whole entry, looked up, the tested form may be a part): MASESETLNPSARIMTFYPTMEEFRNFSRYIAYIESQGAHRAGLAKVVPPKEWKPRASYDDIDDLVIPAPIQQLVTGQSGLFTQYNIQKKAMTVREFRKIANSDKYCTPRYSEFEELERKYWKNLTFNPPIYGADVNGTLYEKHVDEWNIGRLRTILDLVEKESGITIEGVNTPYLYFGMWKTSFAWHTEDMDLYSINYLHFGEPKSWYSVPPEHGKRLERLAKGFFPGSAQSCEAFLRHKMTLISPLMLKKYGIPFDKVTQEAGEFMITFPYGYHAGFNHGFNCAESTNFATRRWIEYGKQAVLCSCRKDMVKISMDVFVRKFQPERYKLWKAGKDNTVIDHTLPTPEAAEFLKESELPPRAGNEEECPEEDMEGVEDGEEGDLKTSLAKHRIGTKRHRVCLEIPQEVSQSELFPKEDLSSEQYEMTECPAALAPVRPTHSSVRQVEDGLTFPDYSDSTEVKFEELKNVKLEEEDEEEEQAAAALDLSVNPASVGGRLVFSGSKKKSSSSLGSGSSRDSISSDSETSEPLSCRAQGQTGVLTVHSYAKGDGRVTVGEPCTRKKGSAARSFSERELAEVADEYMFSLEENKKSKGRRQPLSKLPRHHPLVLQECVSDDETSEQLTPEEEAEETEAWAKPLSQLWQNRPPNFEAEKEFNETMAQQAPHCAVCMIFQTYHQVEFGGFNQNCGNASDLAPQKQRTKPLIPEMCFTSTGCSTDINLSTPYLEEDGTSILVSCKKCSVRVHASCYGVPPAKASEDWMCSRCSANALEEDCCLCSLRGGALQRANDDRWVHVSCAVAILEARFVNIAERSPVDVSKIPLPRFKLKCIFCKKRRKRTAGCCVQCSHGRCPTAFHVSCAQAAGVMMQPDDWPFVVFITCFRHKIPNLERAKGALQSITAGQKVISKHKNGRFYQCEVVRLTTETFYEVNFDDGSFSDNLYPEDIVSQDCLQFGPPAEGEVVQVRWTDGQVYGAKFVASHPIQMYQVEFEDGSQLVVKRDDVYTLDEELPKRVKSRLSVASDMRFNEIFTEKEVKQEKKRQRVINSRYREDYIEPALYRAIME
HP1b binding inh: HP1-beta chromodomain-methylated histone interaction inhibition | P83916 | AlphaScreen HP1-beta / biotin-H3K9me3 peptide binding | Potency, µM (series often up to 114 µM), inactives show at the highest dose activity change, negative = inhibition, hits mostly inhibitors | 0.56% of 390,000 active; also: nearly all actives have a fitted effect of over 70% in size
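HP1-beta protein (50 nM final) preincubated 30 min at room temperature with biotinylated H3(1-18)K9me3 peptide (50 nM) in PBS pH 7.4, 0.01% Tween-20, then compound added for 30 min. AlphaScreen streptavidin donor/nickel chelate acceptor beads (10 ug/mL final), 30 min dark, luminescence read.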
G9a inh: blocks human histone lysine methyltransferase G9a; Q96KQ7; G9a H3K9 monomethylation, AlphaScreen, 2 h; Potency, µM (series often up to 102 µM), for inactives: at the highest dose activity, negative = inhibition, usual class: inhibitors; 8.8% of 350,000 active; also: % is scaled to controls: 0 for no effect and ±100 for the full control effect; nearly all actives have a fitted effect of over 75% in size
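AlphaScreen detection with an anti-monomethyl H3K9 antibody quantified product after a 2 h room-temperature reaction containing 500 nM biotinylated H3K9 peptide, 20 µM SAM and 20 nM enzyme, which had been preincubated 15 min with compound.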
BAZ2B inh: inhibitors of human BAZ2B bromodomain; 4.4% of 360,000 active; AlphaScreen BAZ2B-H3K14Ac peptide displacement; AID 504333; Potency, µM (highest dose often 114 µM), for the others: at the highest dose activity change, negative = inhibition, most hits filed as inhibitors; also: % is scaled to controls: 0 for no effect and ±100 for the full control effect; nearly all actives have a fitted effect of over 60% in size
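Compounds, titrated to a top concentration of 110 uM, were incubated 30 min at room temperature with preformed BAZ2B/acetyl-K14 H3 peptide complex (50 nM each). Proximity signal was measured by AlphaScreen after 20 min with beads.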
* marks the source's active call; other numbers are inactive results; ! = repeats disagree; [ ] = dose if it differs, or a comment. Sampled rows, rich in hits. Any-hit rate of the full collection: about 8.7%. Calls follow the shape of the dose curve; as a rule, active = well fitted curve in the direction sought with a large enough effect; inconclusive = small, poorly fitted or top-dose-only effect, or another doubt; inactive = no such curve, though single readings can be large; an effect the other way counts as inactive or inconclusive. Potency is read from the fitted curve at half-maximal effect.

What do the screens show for `Cc1c(C(=O)NCc2ccccc2Cl)sc2nc3n(c(=O)c12)CCC3`?
12-LOX inh: 3%; JMJD2A Tudor inh: -23%; HP1b binding inh: 10%; G9a inh: -29%[59 µM]; BAZ2B inh: -38%

Results for CC(=O)Nc1ccc2oc(-c3ccc(C)cc3)cc(=O)c2c1 ?
12-LOX inh: -6%

Results for COC(=O)[C@H](CC(C)C)NC(=O)Nc1ccc2oc(-c3cccnc3)nc2c1 ?
12-LOX inh: -11%

How did COc1ccc(Br)cc1S(=O)(=O)NNC(=O)c1c(C)nc2ccccn12 do in these assays?
12-LOX inh: -24%; Sfp PPTase inh: 2%; JMJD2A Tudor inh: -5%[11.4 µM]; HP1b binding inh: 20%; G9a inh: 79µM*; BAZ2B inh: -20%

How did COCc1nnc(NC(=O)CCS(=O)(=O)c2ccccc2)s1 do in these assays?
12-LOX inh: 3%; Sfp PPTase inh: inconclusive; JMJD2A Tudor inh: -9%; HP1b binding inh: inconclusive; G9a inh: 45µM*; BAZ2B inh: inconclusive

Results for CCn1cc(CNC(=O)c2cc(-c3ccc(C)cc3)nc3c(C)cccc23)cn1 ?
12-LOX inh: -16%

How did N#CCN(C(=O)CSc1nnc(C2CC2)n1C1CC1)c1ccccc1 do in these assays?
12-LOX inh: 9%

How did Cc1noc(C(C)C)c1C(=O)NCc1ccnc(OC2CCCC2)c1 do in these assays?
12-LOX inh: 23%

How did O=S1(=O)C=C(Sc2nc3cc(Cl)ccc3o2)c2ccccc21 do in these assays?
Sfp PPTase inh: inconclusive; JMJD2A Tudor inh: inconclusive; HP1b binding inh: -11%; G9a inh: 45µM*; BAZ2B inh: -24%

How did Cc1nc(C)c(-c2ccc(SCc3ccc(Cl)cc3)nn2)s1 do in these assays?
12-LOX inh: 7%; Sfp PPTase inh: -15%; JMJD2A Tudor inh: 19%; HP1b binding inh: 66%; G9a inh: 9%; BAZ2B inh: -10%

What do the screens show for `CC(C)NC[C@H](O)c1cc(O)cc(O)c1`?
Sfp PPTase inh: 4%; G9a inh: -6%[12.7 µM]

Results for NS(=O)(=O)c1ccc(CCNC(=O)CNC(=O)c2ccc(F)cc2)cc1 ?
12-LOX inh: 23%; Sfp PPTase inh: 5%; JMJD2A Tudor inh: -14%; HP1b binding inh: -19%; G9a inh: 2%; BAZ2B inh: 6%

What do the screens show for `O=C(C1COc2ccccc2O1)N1CCCC1` (centres undefined)?
12-LOX inh: 0%; Sfp PPTase inh: 14%; JMJD2A Tudor inh: -8%; HP1b binding inh: 33%; G9a inh: 1%; BAZ2B inh: -12%

What do the screens show for `COc1ccc(-c2nc(S(=O)(=O)c3ccccc3)c(N3CCCC3)o2)cc1`?
12-LOX inh: 4.5µM*

How did CCOC(=O)C1CCCN(C(=O)c2ccc(CS(=O)(=O)c3ccc(C)cc3)o2)C1 (centres undefined) do in these assays?
Sfp PPTase inh: -3%; JMJD2A Tudor inh: inconclusive; HP1b binding inh: 20%; G9a inh: 50µM*; BAZ2B inh: inconclusive

What do the screens show for `COc1cc(/C=C/C2=Nc3ccccc3SC(C)(C)C2)ccc1O`?
12-LOX inh: 16µM*

What do the screens show for `Cc1ccc(-n2c(-c3cccnc3)n[nH]c2=S)c(C)c1`?
12-LOX inh: inconclusive; Sfp PPTase inh: 6%; JMJD2A Tudor inh: 5µM*; HP1b binding inh: 10%; G9a inh: 1.6µM*; BAZ2B inh: 4%

Results for Cc1ccsc1C(=O)Nc1nnc(-c2ccco2)o1 ?
12-LOX inh: 0%; Sfp PPTase inh: 9%; JMJD2A Tudor inh: -27%; HP1b binding inh: 51%; G9a inh: -11%[59 µM]; BAZ2B inh: 79µM*

Results for COC(=O)[C@H](CCSC)NC(=O)NC1CCN(Cc2ccccc2)CC1 ?
12-LOX inh: 0%; Sfp PPTase inh: -2%; JMJD2A Tudor inh: -3%; HP1b binding inh: 50%; G9a inh: 5%[12.7 µM]; BAZ2B inh: 0%

What do the screens show for `COc1ccc(NC(=O)c2ccccc2SC)c(OC)c1`?
12-LOX inh: 0%; Sfp PPTase inh: 11%; JMJD2A Tudor inh: -11%; HP1b binding inh: 35%; G9a inh: 18µM*; BAZ2B inh: -12%

How did CCCC[C@@H]1CNC(=O)C(=O)N1CC1CCCCC1 do in these assays?
12-LOX inh: 0%

How did Cc1ccc(OCc2n[nH]c(=S)n2C2CCCCC2)cc1 do in these assays?
12-LOX inh: inconclusive; Sfp PPTase inh: 9%; JMJD2A Tudor inh: 56µM*; HP1b binding inh: -11%; G9a inh: 1.1µM*; BAZ2B inh: -34%

What do the screens show for `C/C(=N\NC(=S)Nc1ccccc1C)c1ccc(O)cc1`?
Sfp PPTase inh: 25µM*; JMJD2A Tudor inh: inconclusive; HP1b binding inh: inconclusive; G9a inh: 35µM*; BAZ2B inh: inconclusive

How did CCOC(=O)c1c(NC(=O)Cc2ccccc2)sc2c1CC(C)(C)NC2(C)C do in these assays?
12-LOX inh: 4%[57.4 µM]; Sfp PPTase inh: -4%; JMJD2A Tudor inh: -28%; HP1b binding inh: 19%; G9a inh: inconclusive; BAZ2B inh: -11%

What do the screens show for `Cc1ccc(C(=O)NCCCNc2ccccc2[N+](=O)[O-])cc1`?
12-LOX inh: -16%; Sfp PPTase inh: 9%; JMJD2A Tudor inh: 89µM*; HP1b binding inh: 1%; G9a inh: 56µM*; BAZ2B inh: inconclusive

What do the screens show for `CCCCc1cc(C[C@H]2CNCC[C@H]2CC(=O)N(C)Cc2ccccc2)no1`?
12-LOX inh: 8%[176 µM]

How did Cn1ncc2c(Sc3nnc(-c4ccccc4)n3-c3ccc(F)cc3F)ncnc21 do in these assays?
12-LOX inh: 11%

What do the screens show for `COc1cc2c(cc1NS(=O)(=O)c1cccc(C#N)c1)n(C)c(=O)n2C`?
12-LOX inh: inconclusive; JMJD2A Tudor inh: -31%; HP1b binding inh: -13%; G9a inh: 10µM*; BAZ2B inh: 79µM*

What do the screens show for `CCCC1CCC(c2ccc(C(=O)O)cc2)CC1` (centres undefined)?
12-LOX inh: 0%

Results for CCC(C)NC(=O)NCCc1noc(-c2ccncc2)n1 (centres undefined) ?
12-LOX inh: 21%

Screening results: PubChem BioAssay, National Center for Advancing Translational Sciences (NCATS)
